# Entries with a potency or affinity are not part of this list. Values without a mark were called inactive.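 How the source made its calls: active means cell killing, meaning signal decrease, with fitted half-maximal dose at or below ten times the top valid tested dose; inconclusive means poor fit, or flat curve with 30 to 70% signal loss; inactive means the rest.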
# Test: HeLa cell cytotoxicity, dose response, cytotoxicity control for MITF activator project, CellTiter-Glo luminescence, cherry-pick samples (AID 540259);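 further: 0% = DMSO neutral control and -100% = mitoxantrone positive control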
# Details: HeLa viability, CellTiter-Glo ATP luminescence, 24 h; series mostly up to 35 µM; activity change, negative = cytotoxicity: at the top concentration
row,SMILES,"activity change, negative = cytotoxicity"
1,CC(C)(C)C(=O)OCc1nc(-c2ccc(F)cc2)cs1,10%
2,COc1ccc(C(=O)Nc2cc3c4c(c2)CC(=O)N4CCC3)c(OC)c1,11.5%
3,Cc1ccc(/C=N/N2C(=O)c3ccccc3NC2c2ccc(C)cc2)cc1 (configuration not stated),-11.9%
4,c1ccc2c(c1)CC/C2=N/Nc1nc2ccccc2[nH]1,-8.38%
5,COc1ccc(NC(=O)n2ncc3cc(Cl)ccc32)cc1OC,2.18%
6,Cc1cccc(NC(=O)c2onc3c2CCCC3)c1C,3.8%
7,Cc1ccc(NC(=O)N2CCc3ccccc3C2)cc1C,9.08%
8,O=C(N=C1N=C2C=CC=CN2Cc2ccccc21)c1ccc(S(=O)(=O)N2CCCC2)cc1,5%
9,CCN(CC)C(=O)CCc1nnc(Cc2cccc(C(F)(F)F)c2)o1,-0.229%
10,Cc1ccc(NC(=O)CC(=O)c2ccccc2)cc1C,-0.353%
11,CC1CCC(NC(=O)c2cc3c(s2)CCCC3)CC1 (configuration not stated),-6.5%
12,CC(=O)NCCC1CCCCN1C(=O)c1cc(COc2cc(C)ccc2C)on1 (configuration not stated),4.53%
13,CCCc1ccc(C(=O)NNc2ccccc2F)cc1,5%
14,Nc1ccc(Oc2cc(N)cc(Oc3ccccc3)c2)cc1,9.55%
15,Cc1ccc(Nc2ncc3c(n2)CC(C)(C)CC3=O)cc1,0.285%
16,CC(=O)c1cnc2nc(SCc3ccccc3)nn2c1C,17.8%
17,CC(=O)c1ccc(Nc2ccc(-c3ccccc3C)nn2)cc1,12.9% [at 11 µM]
18,Cc1nnc(NC(=O)c2ccc(N3CCCC3=O)cc2)s1,6.95%
19,Cc1ccc(C(=O)Cn2nnc3ccccc32)cc1C,2.49%

row,SMILES,"activity change, negative = cytotoxicity"
1,C/C(=C\c1ccc(N)cc1)c1nc2ccccc2[nH]1,20.2%
2,Cc1ccn2cc(-c3cccc(NS(C)(=O)=O)c3)nc2c1,0.194%
3,O=C(Cc1ccccc1)Nc1ccc2c(c1)OC1(CCCC1)O2,10.1%
4,COC(=O)c1ccc(CSC2=NCCS2)cc1,9.68%
5,COc1ccccc1Nc1nc(C)cs1,25.3%
6,COc1ccc(N=C(C)c2sc3ccccc3c2O)cc1,0.743%
7,CCc1ccc(OC(=O)Nc2ccccc2)cc1,11.3%
8,Cc1ccc(CONC(=O)c2ccc(C)cc2)cc1,22%
9,CC(C)(C)c1ccc(C(=O)NCc2ccccc2)cc1,-4.79%
10,COc1cccc(CNc2nc3ccccc3n2C)c1O,-5.96%
11,CCN(CC)CC(=O)Nc1scc2c1c(=O)oc1ccccc12,5.03%
12,CC1CCc2nc(NC(=O)Cc3cccs3)sc2C1 (configuration not stated),4.91%
13,Cc1ccc(-c2nn(-c3ccccc3)cc2/C=N/O)cc1,27.1% [at 11 µM]
14,c1csc(CSc2nc3ccccc3s2)c1,-1.49%
15,Cc1ccc2cc(NC(=O)c3ccccc3C)ccc2n1,0.529% [at 11 µM]
16,C/C(=N\O)c1ccc(N2C(=O)C3CC=C(Cl)CC3C2=O)cc1 (configuration not stated),12.3% [at 11 µM]
17,Cc1ccc(S(=O)(=O)Nc2cccc(-c3ccc(N4CCCCCC4)nn3)c2)cc1,-18.1%
18,Cc1cc(C)n2nc(SCN3C(=O)c4ccccc4C3=O)nc2n1,-0.893%

# Reference: PubChem BioAssay AID540259 (Broad Institute, 2011)
